G9a block = blocks human histone lysine methyltransferase G9a; actives 8.8% (n = 350,000); G9a H3K9 monomethylation, AlphaScreen, 2 h; Potency, µM (doses to about 102 µM), without a hit: at the highest dose activity, negative = inhibition, hits mostly inhibitors; Q96KQ7; note: potency is the fitted concentration of half-maximal effect; % is set by controls: 0 for no effect and ±100 for the full control effect; nearly all actives have a fitted effect of over 75% in size
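Signal arises when biotinylated H3K9 peptide, once monomethylated, bridges streptavidin donor and antibody-captured acceptor beads. Enzyme at 20 nM was preincubated 15 min with test compounds; peptide 500 nM and SAM 20 uM then reacted for 2 h.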
HP1b chromo inh = HP1-beta chromodomain-methylated histone interaction inhibition. P83916. AlphaScreen HP1-beta / biotin-H3K9me3 peptide binding. Potency, µM (series often up to 114 µM), inactives show at the top dose activity change, negative = inhibition, hits mostly inhibitors. actives 0.56% (n = 390,000). AID 540317; note: potency is the fitted concentration of half-maximal effect; nearly all actives have a fitted effect of over 70% in size
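Compound inhibition of the preformed complex between 50 nM HP1-beta and 50 nM biotinylated H3K9me3 peptide was read by AlphaScreen. Buffer was PBS pH 7.4 with 0.01% Tween-20. Incubations ran 30 min at room temperature, with 10 ug/mL donor/acceptor beads.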
BAZ2B inh = blocks human BAZ2B. Q9UIF8. AlphaScreen BAZ2B-H3K14Ac peptide displacement. Potency, µM (doses to about 114 µM), for inactives: at the highest dose activity change, negative = inhibition, actives largely listed as inhibitors. actives 4.4% (n = 360,000); note: potency is the fitted concentration of half-maximal effect; % is set by controls: 0 for no effect and ±100 for the full control effect; nearly all actives have a fitted effect of over 60% in size
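Protein-peptide AlphaScreen: BAZ2B 50 nM, b-H3K14Ac 50 nM, 1x PBS pH 7.4 + 0.01% Tween-20. Preincubation 30 min RT; cpd 30 min RT (top 110 uM); beads 20 min RT, light-protected.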
Six1-Eya2 blk = Six1/Eya2 interaction inhibition. AID 651725. actives 0.56% (n = 360,000). activity change, % (test concentration not listed). Q15475+O00167. AlphaScreen GST-Six1/His-Eya2 binding, biochemical; hits give low values; in the data active = activity change below about -65%; inconclusive = mostly about -30% to -63%; note: % is set by controls: 0 for no effect and ±100 for the full control effect
Target sequence (O00167 whole entry, looked up): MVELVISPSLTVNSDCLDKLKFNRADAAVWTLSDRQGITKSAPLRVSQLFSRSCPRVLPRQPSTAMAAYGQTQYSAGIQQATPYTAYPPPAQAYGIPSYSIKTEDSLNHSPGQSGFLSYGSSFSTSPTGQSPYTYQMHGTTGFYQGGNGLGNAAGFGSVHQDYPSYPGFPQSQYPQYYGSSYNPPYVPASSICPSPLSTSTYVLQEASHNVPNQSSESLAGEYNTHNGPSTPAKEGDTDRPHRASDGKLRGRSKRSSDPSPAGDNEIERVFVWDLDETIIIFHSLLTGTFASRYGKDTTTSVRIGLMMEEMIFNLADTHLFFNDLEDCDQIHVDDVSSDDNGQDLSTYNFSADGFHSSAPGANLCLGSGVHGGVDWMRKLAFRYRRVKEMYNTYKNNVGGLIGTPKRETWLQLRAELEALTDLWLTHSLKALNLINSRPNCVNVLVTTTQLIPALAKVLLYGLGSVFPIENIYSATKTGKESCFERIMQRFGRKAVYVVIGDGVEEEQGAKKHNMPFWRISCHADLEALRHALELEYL
Target sequence (Q15475 whole entry, looked up): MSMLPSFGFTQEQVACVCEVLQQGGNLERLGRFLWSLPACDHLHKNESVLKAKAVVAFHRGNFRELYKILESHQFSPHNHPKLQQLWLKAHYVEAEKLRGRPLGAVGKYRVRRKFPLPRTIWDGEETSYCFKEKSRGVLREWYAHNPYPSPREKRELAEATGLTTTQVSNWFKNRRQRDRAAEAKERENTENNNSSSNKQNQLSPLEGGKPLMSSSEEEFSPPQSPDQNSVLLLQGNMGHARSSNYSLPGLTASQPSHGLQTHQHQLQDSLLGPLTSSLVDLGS
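GST-Six1 + His-Eya2 (5X stock: 250/500 nM); Tris pH 8.0, 300 mM NaCl, 0.05% BSA, 0.02% Tween 20; GSH donor/Ni acceptor beads; 1 h 37 °C dark; AlphaScreen readout.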
CtBP-E1A inh = inhibitors of CtBP/E1A interaction; activity change, % (no concentration beside the values); AlphaScreen GST-E1A/His-CtBP binding, 1536-well; hits give low values; AID 651724; actives 0.49% (n = 340,000); in the data active = activity change below about -65%; inconclusive = mostly about -30% to -63%; note: % is set by controls: 0 for no effect and ±100 for the full control effect
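AlphaScreen with 125 nM GST-E1A and 125 nM His-CtBP (5X stocks) in Tris pH 8.0, 300 mM NaCl, BSA, Tween 20, TCEP. Compounds preincubated 2 h at 37 deg C, then glutathione donor/nickel acceptor beads added for 1 h at 37 deg C in dark.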
JMJD2A Tudor inh = JMJD2A Tudor domain (human) inhibition. actives 4.4% (n = 390,000). Potency, µM (titrated, usually from 114 µM), for the others: at the top dose activity change, negative = inhibition, hits mostly inhibitors. O75164. AlphaScreen JMJD2A-Tudor / H3K4me3 peptide binding; note: potency is the fitted concentration of half-maximal effect; % is set by controls: 0 for no effect and ±100 for the full control effect; nearly all actives have a fitted effect of over 50% in size
An asterisk follows results filed as active; ? = inconclusive; . = no result shown; ! = a repeat was not active; [ ] = dose if it differs, or a comment. Rows were chosen to be rich in hits. Some 10% of all compounds tested hit in one or more screens of this group. Unless noted, calls come from the whole dose curve; as a rule, active = well fitted inhibition curve with a large enough effect; inconclusive = small, poorly fitted or top-dose-only effect; inactive = no such curve, though single readings can be large or run the other way.

SMILES	G9a block	HP1b chromo inh	BAZ2B inh	Six1-Eya2 blk	CtBP-E1A inh	JMJD2A Tudor inh
COc1ccc(CC(=O)N[C@@H](C)C(=O)N2CCC3(CC2)NCCc2[nH]cnc23)cc1	?	42.9%	-18.2%	-3.5	-0.1	-17.2%
CCOC(=O)CNC(=O)CSc1nnc(-c2ccco2)n1Cc1ccco1	28.2µM*	28.0%	-3.8%	-0.3	1.4	28.2µM*
COc1cccc(C2c3[nH]c4ccccc4c3CCN2Cc2cccn2-c2ncccn2)c1 (centres undefined)	39.8µM*	?	?	-29.7	-20.3	?
c1ccc(Oc2nc(-c3ccccn3)nc3ccccc23)cc1	.	26.2%	-11.4%	-78.5*	-94.2*	?
Fc1ccc(Oc2nc(-c3ccccn3)nc3ccccc23)cc1	5.1%	16.8%	-3.3%	-12.6	-14.7	?
O=C(O)C/C(=C\c1cccc(NC(=O)c2ccccc2Cl)c1)c1nc2ccccc2s1	36.3%[12.7 µM]	-0.7%	79.4µM*	-0.2	5.0	35.5µM*
CN(C)S(=O)(=O)c1ccc(SCC(=O)Nc2cccc(S(=O)(=O)N3CCCC3)c2)nc1	.	32.1%	.	1.6	.	-16.6%
Cc1ccc(C)c(Cn2c3ccccc3c3cnn(CC(=O)NC(C)c4ccccc4)c(=O)c32)c1 (centres undefined)	-11.5%[59 µM]	12.7%	-29.2%	.	.	-8.1%
Cc1cccc2sc(N(Cc3cccnc3)C(=O)Cc3ccccc3)nc12	0.3%[59 µM]	12.3%	1.7%	.	.	-6.2%
CCOc1ccccc1NC(=O)CN1C=NS(=O)(=O)c2ccccc21	3.8%[59 µM]	27.1%	1.0%	.	.	-28.0%
O=C(c1cccs1)N1CCCc2cc(NS(=O)(=O)c3ccc(Cl)cc3)ccc21	0.8%[59 µM]	10.0%	-27.7%	.	.	-23.5%
COCCOC(=O)c1c(C)nc(SCC(=O)Nc2ccc(OC)cc2)c(C#N)c1-c1ccco1	44.7µM*	33.8%	5.2%	-5.5	-2.2	-9.9%[11.4 µM]
O=C1CCCC2=C1C1(CCCC1)N=C(Nc1nc3ccccc3n1Cc1ccccc1)N2	.	.	.	.	.	-20.6%
COC(=O)NNC(=O)C(c1ccccc1)c1ccccc1	.	40.3%	.	2.9	-1.5	-2.1%
CC(C(=O)NC1CCCc2ccccc21)N1C(=O)C2CCCCC2C1=O (centres undefined)	-2.0%[12.7 µM]	24.0%	-3.8%	2.1	6.5	-1.0%
CCCCN(C(=O)c1ccccc1F)c1c(N)n(CCC)c(=O)[nH]c1=O	7.9%	29.0%	-12.5%	10.0	25.0	79.4µM*
COc1ccc(NC(=O)COC(=O)Cn2cnc3ccccc3c2=O)c(OC)c1	-3.7%[12.7 µM]	31.0%	5.7%	6.6	.	-10.1%
CN1/C(=C/c2cc[n+](C)c3ccccc23)C=Cc2ccccc21	35.5µM*	?	28.2µM*	?	-10.5	28.2µM*
CCOC(=O)c1sc(NC(=O)Cc2ccccc2OC)nc1C	39.8µM*	-4.2%	-30.0%	2.4	.	-10.9%
Brc1cc2c(cc1C1Nc3ccccc3C3C=CCC31)OCO2 (centres undefined)	42.2%[59 µM]	19.2%	-33.9%	-14.7	2.3	-22.9%
CC(=O)c1cc(-c2ccccc2)n(CCC(=O)NC2CCCCC2)c1C	5.3%[59 µM]	25.1%	50.1µM*!	-7.3	-7.4	-14.7%
O=C(NNC(=O)c1ccc(=O)[nH]c1)c1ccc(NS(=O)(=O)c2cccs2)cc1	8.6%[59 µM]	27.7%	9.1%	2.3	0.5	-5.4%
CC(=O)Oc1ccc(-c2ccc(C(=O)NCCc3ccc(S(N)(=O)=O)cc3)cc2)cc1	70.8µM*	-21.1%	-5.7%	14.5	0.8	-22.4%
Cc1ccc(C)c(N(C)C(=O)CCNC(=O)Cn2cnc3ccccc3c2=O)c1	-5.0%[59 µM]	13.4%	-0.3%	.	.	-17.6%
COc1ccc(N2CCCC2)c(NC(=O)c2ccc([N+](=O)[O-])o2)c1	?	35.5µM*	14.1µM*	?	-24.1	28.2µM*
O=C(CCn1c2c(c3ccccc31)CCCC2)NNC(=O)c1ccc([N+](=O)[O-])cc1	15.8µM*	-5.4%	-36.4%	-25.7	-25.8	-32.3%

High-throughput results as filed in PubChem BioAssay.
